Results published in the supplement of paper PMC6522484.
± gives the standard deviation of the averaged measurements.

Test system: SW480
Assay: TCF/Wnt firefly luciferase reporter signal relative to plate median (fraction of plate median); higher = higher Wnt reporter signal
Details: 5 µM; treatment time 24 h; reporter: 7TFP
Outline: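 For this screen, colorectal cancer cell lines carrying stable lentiviral TCF/Wnt firefly luciferase reporters, either 7TFP or TCF4/Wnt, were seeded into 384-well plates. A day's wait of 24 h preceded addition of library compounds at a final 5 µM, which stayed on the cells for 24 h. Firefly luciferase or CellTiterGlo luminescence, read on parallel plates, was normalised to the plate median per well, and the reported value is the mean of two independent replicates.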

Compared with `CC(C)[C@H](N)C(=O)OCCOCn1cnc2c(=O)nc(N)[nH]c21`, `CCOc1nc2cccc(C(=O)OC(C)OC(=O)OC3CCCCC3)c2n1Cc1ccc(-c2ccccc2-c2nn[nH]n2)cc1` (stereo not given) is higher in “TCF/Wnt firefly luciferase reporter signal” value: 0.876 ± 0.11 for the first, 1.07 ± 0.064 for the second.

Compared with `COc1cc2c(=O)c(-c3ccc4c(c3)OCO4)coc2c(OC)c1OC`, `COc1c2ccoc2nc2c(OC)c(OCC(O)C(C)(C)O)ccc12` (stereo not given) is higher in “TCF/Wnt firefly luciferase reporter signal” value: 0.922 ± 0.026 for the first, 1.02 ± 0.057 for the second.

`CC1=C(/C=C/C(C)=C/C=C/C(C)=C/C=C/C=C(C)/C=C/C=C(C)/C=C/C(=O)[C@]2(C)C[C@@H](O)CC2(C)C)C(C)(C)C[C@H](O)C1` and `C[C@]12C=CC(=O)C=C1CC[C@@H]1[C@@H]2[C@@H](O)C[C@@]2(C)[C@H]1CC[C@]2(O)C(=O)COC(=O)CCC(=O)O` are within error of each other in “TCF/Wnt firefly luciferase reporter signal” value: 1 ± 0.051 for the first, 0.969 ± 0.072 for the second.

`O=c1cc(-c2ccccc2)oc2cc(O)c(O)c(O)c12` and `O=c1cc(-c2ccccc2)oc2c(O)c(O)ccc12` are within error of each other in “TCF/Wnt firefly luciferase reporter signal” value: 1.02 ± 0.037 for the first, 1.11 ± 0.057 for the second.

`COC(=O)c1c(OC)cc2c(c1C)Oc1c(Cl)c(OC(C)=O)c(Cl)c(C)c1C(=O)O2` and `COc1cc(/C=C/C(=O)O)ccc1O` [Ferulic acid (Biofocus)] are within error of each other in “TCF/Wnt firefly luciferase reporter signal” value: 0.968 ± 0.02 for the first, 1.04 ± 0.069 for the second.

`CC(C(=O)O)c1ccc2c(c1)[nH]c1ccc(Cl)cc12` (stereo not given) and `CC(COc1ccccc1)NC(C)C(O)c1ccc(O)cc1` (stereo not given) are within error of each other in “TCF/Wnt firefly luciferase reporter signal” value: 1.09 ± 0.021 for the first, 1.01 ± 0.076 for the second.

`C#CCCCCCCCCCCCC(O)CC(O)COC(C)=O` (stereo not given) and `CCCCCC/C=C\CCCCCCCc1cccc(O)c1C(=O)O` are within error of each other in “TCF/Wnt firefly luciferase reporter signal” value: 0.941 ± 0.098 for the first, 0.996 ± 0.021 for the second.

`Cc1ccc(-c2cc(C(F)(F)F)nn2-c2ccc(S(N)(=O)=O)cc2)cc1` and `CN1CCN(CC/C=C2/c3ccccc3Sc3ccc(S(=O)(=O)N(C)C)cc32)CC1` are within error of each other in “TCF/Wnt firefly luciferase reporter signal” value: 0.947 ± 0.04 for the first, 0.983 ± 0.17 for the second.

`C/C1=C\CC(C)(C)/C=C/CC2(C)OC2CC1` (stereo not given) and `C=CC(C)(O)CCC1C(=C)CC(O)C2C(C)(C)CCCC12C` (stereo not given) are within error of each other in “TCF/Wnt firefly luciferase reporter signal” value: 0.8895 ± 0.00071 for the first, 0.927 ± 0.1 for the second.

First: CN(C)CCN(Cc1ccccc1)c1ccccn1
Second: CC1(C)S[C@@H]2[C@H](NC(=O)[C@H](N)c3ccccc3)C(=O)N2[C@H]1C(=O)O
The “TCF/Wnt firefly luciferase reporter signal” value of the first is higher: 1.03 ± 0.05 for the first, 0.917 ± 0.027 for the second.

`O=c1c(-c2cc(O)c(O)c(O)c2)coc2cc(O)c(O)c(O)c12` and `CCN1CCN(c2cc3c(cc2F)c(=O)c(C(=O)O)cn3C2CC2)CC1` are within error of each other in “TCF/Wnt firefly luciferase reporter signal” value: 0.93 ± 0.14 for the first, 0.9395 ± 0.005 for the second.

`N=C(N)N/N=C/c1c(Cl)cccc1Cl` and `OC(Cn1cncn1)(Cn1cncn1)c1ccc(F)cc1F` are within error of each other in “TCF/Wnt firefly luciferase reporter signal” value: 1.05 ± 0.064 for the first, 1.01 ± 0.054 for the second.

For `CC(C)NNC(=O)c1ccncc1`, the “TCF/Wnt firefly luciferase reporter signal” value was 1.01 ± 0.021.
